This note sets out measurements from publication PMC9911399, “Two distinct binding modes provide the RNA-binding protein RbFox with extraordinary sequence specificity”.

Positions count from the first letter of the chain named. In all, about 16,000 sequences were measured (“ka relative to ugcaugu”: median about 0.0091, highest 2% from about 0.032 on). The sample holds the highest values, similar sequences and a random draw of the others, so the mix is not that of the screen.

To fix the notation:
T1: RBFOX1 RRM (Homo sapiens, UniProt Q9NWB1 109-208)
T1 sequence: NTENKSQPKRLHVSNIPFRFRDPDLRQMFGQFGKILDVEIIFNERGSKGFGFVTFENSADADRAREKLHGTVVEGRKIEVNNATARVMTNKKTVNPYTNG

B1: UGCGAUA (DNA:RNA)
RNA: GGGAGACCGGAAUUCAGAUUGUCCUGCGAUAUUAAAUCCCGUCGUAGCCACCA
DNA 1: CAATCTGAATTCCGGTCTCCC
DNA 2: TGGTGGCTACGACGGGATT
B2: UUGAGCA (DNA:RNA)
RNA: B1 RNA with G26U, C27G, G28A, A29G, U30C
DNA 1: CAATCTGAATTCCGGTCTCCC
DNA 2: TGGTGGCTACGACGGGATT
B3: CUUUUUG (DNA:RNA)
RNA: B1 RNA with U25C, G26U, C27U, G28U, A29U, A31G
DNA 1: CAATCTGAATTCCGGTCTCCC
DNA 2: TGGTGGCTACGACGGGATT
B4: UCAACCU (DNA:RNA)
RNA: B1 RNA with G26C, C27A, G28A, A29C, U30C, A31U
DNA 1: CAATCTGAATTCCGGTCTCCC
DNA 2: TGGTGGCTACGACGGGATT
B5: UACCUGU (DNA:RNA)
RNA: B1 RNA with G26A, G28C, A29U, U30G, A31U
DNA 1: CAATCTGAATTCCGGTCTCCC
DNA 2: TGGTGGCTACGACGGGATT
B6: AGGGCGU (DNA:RNA)
RNA: B1 RNA with U25A, C27G, A29C, U30G, A31U
DNA 1: CAATCTGAATTCCGGTCTCCC
DNA 2: TGGTGGCTACGACGGGATT
B7: GUUUUGU (DNA:RNA)
RNA: GGGAGACCGGAAUUCAGAUUGUCCGUUUUGUUUAAAUCCCGUCGUAGCCACCA
DNA 1: CAATCTGAATTCCGGTCTCCC
DNA 2: TGGTGGCTACGACGGGATT
B8: AAUCCAC (DNA:RNA)
RNA: B7 RNA with G25A, U26A, U28C, U29C, G30A, U31C
DNA 1: CAATCTGAATTCCGGTCTCCC
DNA 2: TGGTGGCTACGACGGGATT
B9: CCGUGCA (DNA:RNA)
RNA: B7 RNA with G25C, U26C, U27G, U29G, G30C, U31A
DNA 1: CAATCTGAATTCCGGTCTCCC
DNA 2: TGGTGGCTACGACGGGATT
B10: GGGUGCA (DNA:RNA)
RNA: B7 RNA with U26G, U27G, U29G, G30C, U31A
DNA 1: CAATCTGAATTCCGGTCTCCC
DNA 2: TGGTGGCTACGACGGGATT
B11: UGGUGCA (DNA:RNA)
RNA: B1 RNA with C27G, G28U, A29G, U30C
DNA 1: CAATCTGAATTCCGGTCTCCC
DNA 2: TGGTGGCTACGACGGGATT
B12: UGCAGCA (DNA:RNA)
RNA: B1 RNA with G28A, A29G, U30C
DNA 1: CAATCTGAATTCCGGTCTCCC
DNA 2: TGGTGGCTACGACGGGATT
B13: UGCAUUG (DNA:RNA)
RNA: B1 RNA with G28A, A29U, A31G
DNA 1: CAATCTGAATTCCGGTCTCCC
DNA 2: TGGTGGCTACGACGGGATT
B14: UGCAUUA (DNA:RNA)
RNA: B1 RNA with G28A, A29U
DNA 1: CAATCTGAATTCCGGTCTCCC
DNA 2: TGGTGGCTACGACGGGATT
B15: CUGUGCA (DNA:RNA)
RNA: B7 RNA with G25C, U27G, U29G, G30C, U31A
DNA 1: CAATCTGAATTCCGGTCTCCC
DNA 2: TGGTGGCTACGACGGGATT
B16: UGCUGCA (DNA:RNA)
RNA: B1 RNA with G28U, A29G, U30C
DNA 1: CAATCTGAATTCCGGTCTCCC
DNA 2: TGGTGGCTACGACGGGATT
B17: UCCUGCA (DNA:RNA)
RNA: B1 RNA with G26C, G28U, A29G, U30C
DNA 1: CAATCTGAATTCCGGTCTCCC
DNA 2: TGGTGGCTACGACGGGATT
B18: CGGUGCA (DNA:RNA)
RNA: B1 RNA with U25C, C27G, G28U, A29G, U30C
DNA 1: CAATCTGAATTCCGGTCTCCC
DNA 2: TGGTGGCTACGACGGGATT
B19: UGCAUUC (DNA:RNA)
RNA: B1 RNA with G28A, A29U, A31C
DNA 1: CAATCTGAATTCCGGTCTCCC
DNA 2: TGGTGGCTACGACGGGATT
B20: GGUGCAU (DNA:RNA)
RNA: B7 RNA with U26G, U28G, U29C, G30A
DNA 1: CAATCTGAATTCCGGTCTCCC
DNA 2: TGGTGGCTACGACGGGATT

This assay concerns the target T1, RBFOX1 RRM. Briefly: EMSA; HiTS-Eq, 1 nM pool, 10 min; buffer printed only for the single-RNA assays: 10 mM Tris pH 7.5, 150 mM NaCl, 3.4 mM EDTA, 0.001% NP-40, 30 C. The conditions noted are these: tags: His6 N-terminal (pET28a); label: 5' 32P. An outline of the steps:
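A pool of RNA with 7 randomized nucleotides, 5′-radiolabelled and with DNA-annealed flanks, was equilibrated at 1 nM for 10 min in 50 µL with purified RbFox RRM, wild type or mutant, across increasing protein concentrations. Free RNA was separated by 8% native PAGE, excised, reverse-transcribed, barcoded by PCR and sequenced. Relative association constants were obtained from read-count changes of each RNA species versus the control reaction and normalised to the cognate motif.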
(Mobility shift assays separate free from complexed probe on a gel.)
On to B1, for which the binding signal was 0.017 KA relative to UGCAUGU.

Consider B2, for which the binding signal is 0.0174 KA relative to UGCAUGU.

As to B3, the binding signal was 0.0263 KA relative to UGCAUGU.

For B4, the binding signal was 0.00233 KA relative to UGCAUGU.

For B5, the binding signal was 0.0129 KA relative to UGCAUGU.

On to B6, for which the binding signal was 0.0222 KA relative to UGCAUGU.

B7: the binding signal is 0.0195 KA relative to UGCAUGU.

As to B8, the binding signal was 0.000933 KA relative to UGCAUGU.

On to B9, for which the binding signal is 0.017 KA relative to UGCAUGU.

On to B10, for which the binding signal is 0.0415 KA relative to UGCAUGU.

Turning to B11, the binding signal is 0.0327 KA relative to UGCAUGU.

As for B12, the binding signal is 0.0136 KA relative to UGCAUGU.

In the case of B13, the binding signal is 0.0355 KA relative to UGCAUGU.

For the molecule B14, the binding signal is 0.0146 KA relative to UGCAUGU.

For B15, the binding signal was 0.0239 KA relative to UGCAUGU.

For B16, the binding signal was 0.0343 KA relative to UGCAUGU.

In the case of B17, the binding signal was 0.0135 KA relative to UGCAUGU.

In the case of B18, the binding signal is 0.0194 KA relative to UGCAUGU.

Turning to B19, the binding signal is 0.0105 KA relative to UGCAUGU.

As for B20, the binding signal was 0.0241 KA relative to UGCAUGU.
